Results filed as inconclusive are left out. Unmarked numbers belong to inactive results. Activity calls are given as the source filed them. Calls come from the whole dose curve; as a rule, active = well fitted inhibition curve with a large enough effect; inconclusive = small, poorly fitted or top-dose-only effect; inactive = no such curve, though single readings can be large or run the other way.
These molecules were tested against RecQ-like DNA helicase BLM (Homo sapiens) (UniProt P54132) (assay: qHTS Validation Assay for Inhibitors of Bloom's syndrome helicase (BLM) (AID 2364)). Conditions: BLM helicase DNA unwinding, fluorescence, in vitro; series mostly up to 57.1 µM; activity change, negative = inhibition: at the top concentration.
Source text: Survival of cells and the faithful propagation of the genome depend on elaborate mechanisms of detecting and repairing DNA damage. Treatment of advanced cancer relies on radiation therapy or chemotherapy, which kill cancer cells by causing extensive DNA damage. It is often found, that cancer cells develop resistance to therapy through enhanced activity of DNA repair functions; this has led to an increased interest in developing drugs that interfere with DNA repair, which could sensitize cancer cells to conventional therapy.
This validation qHTS assay pertains to human BLM, which is important in resolving abnormal DNA structures formed during replication or homologous recombination. Shutting down the expression of BLM leads to chromosomal instability and higher radiation sensitivity in cultured cells.
The validation assay was a fluorescence quenching based kinetic qHTS for BLM Helicase DNA unwinding. The activity was measured as ATP-dependent separation of a 20-bp DNA duplex extended by 30-nt single-stranded tails (forked duplex). The forked DNA substrate was tagged with rhodamine fluorophore (carboxytetramethyl rhodamine, TAMRA) and BHQ-2 (Black Hole Quencher 2) dark quencher. Strand separation results in an increase in the fluorescence of TAMRA (excitation 525 nm, emission 598 nm). This substrate construct operates in a red-shifted region where very few compound library members have been noted to fluoresce (PubChem AIDs 593 and 594). An additional feature of the assay is the inclusion of 2.5 ug/ml poly (dIdC), to reduce interference by compounds such as DNA intercalators, a major source of false inhibitors.
Ian Hickson, University of Oxford
Opher Gileadi, Structural Genomics Consortium, University of Oxford
Screening Center PI: Austin, C.P.
Screening Center: NIH Chemical Genomics Center [NCGC]
Three uL of reaction buffer (25 mM Tris-HCl (pH 8.0), 5 mM NaCl, 2 mM MgCl2, 1mM DTT, 0.01% Tween- 20, and 2.5 ug/ml poly(dI-dC), including enzyme (50 nM BLM), were dispensed into a 1536-well Greiner black assay plate via solenoid-valve based nanoliter dispensers. Compounds (23 nl each in columns 5-48) and control (23 nl each in column 2 as dose-response) were transferred via a Kalypsys pintool equipped with a 1536-pin array. The plates were incubated for 15 min at room temperature, and then 1 ul of substrates (200 nM DNA and 2 mM ATP, final concentrations) was added to start the reaction. The plate was transferred into a ViewLux high-throughput CCD imager where the reaction progress was measured in a discontinuous kinetic mode (two reads spaced 2 hours apart, with intermediate room temperature incubation of the covered assay plate) by using standard red-fluorescence optics (excitation filter 525 nm, emission filter 598 nm). Enzyme-free and vehicle (DMSO) controls were included for signal normalization.
Potency is the fitted concentration of half-maximal effect.

RecQ-like DNA helicase BLM (Homo sapiens), sequence (P54132 whole entry, looked up): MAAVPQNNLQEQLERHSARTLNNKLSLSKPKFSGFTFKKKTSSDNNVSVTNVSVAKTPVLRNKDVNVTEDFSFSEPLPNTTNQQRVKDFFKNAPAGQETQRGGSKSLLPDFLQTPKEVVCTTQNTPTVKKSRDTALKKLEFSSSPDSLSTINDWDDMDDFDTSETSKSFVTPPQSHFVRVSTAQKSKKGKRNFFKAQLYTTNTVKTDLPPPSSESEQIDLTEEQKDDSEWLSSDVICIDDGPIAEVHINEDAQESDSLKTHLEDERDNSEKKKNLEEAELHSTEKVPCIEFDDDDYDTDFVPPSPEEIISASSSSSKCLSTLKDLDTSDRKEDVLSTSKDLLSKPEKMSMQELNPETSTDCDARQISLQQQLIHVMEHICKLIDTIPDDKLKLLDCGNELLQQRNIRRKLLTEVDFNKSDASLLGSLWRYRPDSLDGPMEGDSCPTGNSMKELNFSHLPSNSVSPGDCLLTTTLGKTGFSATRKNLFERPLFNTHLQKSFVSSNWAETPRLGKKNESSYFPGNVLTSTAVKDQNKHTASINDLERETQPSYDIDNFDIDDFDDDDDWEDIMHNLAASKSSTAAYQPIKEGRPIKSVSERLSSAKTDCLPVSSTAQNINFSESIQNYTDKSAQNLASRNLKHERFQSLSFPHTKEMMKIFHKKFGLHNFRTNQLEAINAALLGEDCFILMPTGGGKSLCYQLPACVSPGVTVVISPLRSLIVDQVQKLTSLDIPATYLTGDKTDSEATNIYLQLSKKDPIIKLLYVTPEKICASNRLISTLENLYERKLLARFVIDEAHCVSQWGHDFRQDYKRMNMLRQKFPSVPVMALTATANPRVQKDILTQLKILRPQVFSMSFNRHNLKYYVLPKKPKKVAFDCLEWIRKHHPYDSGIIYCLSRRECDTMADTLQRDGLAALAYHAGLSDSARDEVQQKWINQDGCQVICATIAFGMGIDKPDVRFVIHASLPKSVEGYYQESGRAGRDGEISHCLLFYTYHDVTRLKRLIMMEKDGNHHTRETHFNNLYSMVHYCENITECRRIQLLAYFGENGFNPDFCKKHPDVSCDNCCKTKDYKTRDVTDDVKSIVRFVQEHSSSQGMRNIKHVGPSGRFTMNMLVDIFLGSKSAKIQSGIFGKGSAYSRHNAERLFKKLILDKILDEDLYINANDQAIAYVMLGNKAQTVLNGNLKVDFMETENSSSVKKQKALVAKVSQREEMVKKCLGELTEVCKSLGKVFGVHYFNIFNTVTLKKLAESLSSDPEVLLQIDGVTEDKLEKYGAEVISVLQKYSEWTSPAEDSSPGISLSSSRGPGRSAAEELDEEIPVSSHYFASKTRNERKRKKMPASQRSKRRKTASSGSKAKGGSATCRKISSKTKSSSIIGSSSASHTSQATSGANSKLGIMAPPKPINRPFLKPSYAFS

| SMILES | activity change, negative = inhibition | Potency |
| --- | --- | --- |
| CCCN(CCC)[C@@H]1CCc2cccc(O)c2C1 | -7.38% | – |
| NCCc1ccc(S(=O)(=O)F)cc1 | -7.81% | – |
| C#CCN[C@H](C)Cc1ccccc1 | -7.8% | – |
| CCCN(CCC)CCc1ccc(O)c(O)c1 | -8.7% | – |
| COc1ccc2[nH]c3c(c2c1)CCNC3 | -8.56% | – |
| NC(=O)c1ccc(OCC(O)CN2CC=C(c3ccc(F)cc3)CC2)cc1 (stereo not given) | -3.4% | – |
| NC(Cc1cc(O)c(O)cc1O)C(=O)O (stereo not given) | – | 3.16 µM (active) |
| COc1ccc(CNC(=O)/C=C/c2ccc3[nH]cc(CCN(C)C)c3c2)cc1 | -9.11% | – |
| c1ccc2c(N3CCNCC3)cccc2c1 | -12.8% | – |
| COc1ccc2c(c1)C13CCCCC1C(C2)N(C)CC3 (stereo not given) | -6.8% | – |
| OCc1cnc[nH]1 | -6.13% | – |
| O=c1c2ccccc2[se]n1-c1ccccc1 | -11.6% | – |
| C[N+]1(C)CCOC(O)(c2ccc(-c3ccc(C4(O)C[N+](C)(C)CCO4)cc3)cc2)C1 (stereo not given) | 65.7% | – |
| NC(N)=Nc1ccc2[nH]c3c(c2c1)C[C@@]1(O)[C@H]2Cc4ccc(O)c5c4[C@@]1(CCN2CC1CC1)[C@H]3O5 | 2.22% | – |
| NCCc1c[nH]c2ccc(C(N)=O)cc12 | -6.03% | – |
| CC(=O)NBr | -9.3% | – |
| CCn1cnc2c(Nc3cccc(Cl)c3)nc(N[C@@H]3CCCC[C@@H]3N)nc21 | 13.3% | – |
| O=[N+]([O-])c1cc(O)c(O)c([N+](=O)[O-])c1 | -8.56% | – |
| Oc1ccc2c3c1O[C@H]1c4oc5ccccc5c4C[C@@]4(O)C(C2)N(CC2CC2)CCC314 (stereo not given in full) | -0.807% | – |
| c1ccc2cc(CC3=NCCN3)ccc2c1 | 10.8% | – |

| SMILES | activity change, negative = inhibition | Potency |
| --- | --- | --- |
| CCCN(CCC)[C@H]1CCc2c(F)ccc(O)c2C1 | -1.17% | – |
| CN(C(=O)Cc1ccc(Cl)c(Cl)c1)C(CN1CCCC1)c1cccc(OCC(=O)O)c1 (stereo not given) | -8.56% | – |
| CCCN(CCC)CCc1c[nH]c2ccc(C(N)=O)cc12 | -10.3% | – |
| CC(C)CC(NP(=O)(O)O[C@@H]1O[C@@H](C)[C@H](O)[C@@H](O)[C@H]1O)C(=O)NC(Cc1c[nH]c2ccccc12)C(=O)O (stereo not given in full) | -10.5% | – |
| COc1cc(CC(C)N)c(OC)cc1I (stereo not given) | -9.17% | – |
| COc1ccc2c(c1)[C@@]13CCCC[C@H]1[C@@H](C2)NCC3 | -3.61% | – |
| CNC(=O)OCC[N+](C)(C)C | -3.48% | – |
| CN1C2CCC1CC(OC(c1ccccc1)c1ccccc1N)C2 (stereo not given) | -9.11% | – |
| CCCN1CC[C@@H]2c3cc(O)ccc3CC[C@@H]21 | -7.46% | – |
| CC(C)NP(=O)(NC(C)C)OP(=O)(NC(C)C)NC(C)C | -9.75% | – |
| CN(N=O)c1cc(O)ccc1O | – | 28.2 µM (active) |
| C[N+](C)(C)CC#CCN1CCCC1=O | -0.0638% | – |
| NC(C(=O)O)c1cc(=O)[nH]o1 (stereo not given) | -12.4% | – |
| CC(N)Cc1c[nH]c2ccc(OCc3cccs3)cc12 (stereo not given) | -6.03% | – |
| CN1CCc2cccc(Cl)c2CC1 | -10.9% | – |
| C[C@H](Cc1ccc2c(c1)OC(C(=O)O)(C(=O)O)O2)NC[C@H](O)c1cccc(Cl)c1 | -8.15% | – |
| NCC(CP(=O)(O)O)c1ccc(Cl)cc1 (stereo not given) | -11% | – |
| CC(N)c1cccc(Cl)c1Cl (stereo not given) | -9.38% | – |
| NC(Cc1ccc(N(CCCl)CCCl)cc1)C(=O)O (stereo not given) | -8.83% | – |
| O=[N+]([O-])c1ccc2nc(N3CCNCC3)ccc2c1 | 26.2% | – |
